Assay outcomes from PubChem.
Hedgehog inh: Sonic Hedgehog pathway inhibition | inhibition, % (test concentration not listed) | Shh-LIGHT2 Gli-luciferase reporter, 30 h | 22,000 compounds, 2.1% hits;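 active = mean inhibition across valid replicates above about 65%, limit read from the data; inconclusive = mean under the limit, yet half or more replicates past it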;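 also: pathway switched on by Shh-conditioned medium diluted 1 in 25 in low serum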
MITF inh: inhibitors of MITF; TRPM1 promoter luciferase, luminescence, 24 h; AID 2240; inhibition, % (concentration not given with the values); 37,000 compounds, 0.28% hits; in the data active = inhibition above about 85%; inconclusive = no clear call, values can overlap the other calls; inactive = below about 68%;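 also: human melanocyte line stably carrying TRPM1 promoter luciferase reporter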
NOMO-1 viab: STK33 inhibitor candidate reducing NOMO-1 cell viability | NOMO-1 AML viability, CellTiter-Glo luminescence, 72 h | inhibition, % (test concentration not listed) | 37,000 compounds, 7.5% hits | AID 2330; in the data active = inhibition above about 80%; inconclusive = no clear call, values can overlap the other calls
The depositor's hits bear a star; ? = inconclusive; nt = no result given. Only some compounds are listed: those with a hit (about 7.8% of all), similar ones and a draw of the others.

SMILES | Hedgehog inh | MITF inh | NOMO-1 viab
Cc1nc(-c2ccccc2)nc(SCC(=O)O)c1Cc1ccccc1 | nt | 23 | -2
CC(C)NC(=O)N(C)C[C@@H]1Oc2ccc(NC(=O)Cc3ccccc3)cc2C(=O)N([C@H](C)CO)C[C@H]1C | nt | -7 | -5
Cc1cc(C)c2c3c1C1C=CCC1CN3C(C(=O)O)C1CC=CC21 (configuration not stated) | 40 | 9 | 115*
C[C@H](CO)N1C[C@H](C)[C@@H](CN(C)Cc2ccccc2)Oc2ccc(NS(=O)(=O)c3cn(C)cn3)cc2C1=O | -4 | 10 | -9
COc1cc2c(cc1OC)C(=O)OC2 | 27 | -1 | 1
C[C@H](CO)N1C[C@H](C)[C@@H](CN(C)Cc2ccc(C(F)(F)F)cc2)Oc2ccc(NC(=O)Nc3ccccc3)cc2C1=O | -17 | 7 | 63
COc1ccc(S(=O)(=O)N(C)C[C@H]2Oc3c(NC(=O)CCCCCC(=O)Nc4ccccc4N)cccc3C(=O)N([C@H](C)CO)C[C@@H]2C)cc1 | nt | -11 | 45
Cc1ccc(S(=O)(=O)N(C)C[C@H]2Oc3ccc(NC(=O)Nc4ccc(C(F)(F)F)cc4)cc3C(=O)N([C@H](C)CO)C[C@@H]2C)cc1 | -17 | 26 | 126*
COc1ccc(CN(C)C[C@H]2Oc3ccc(NC(=O)Nc4ccc(OC)cc4)cc3CC(=O)N([C@H](C)CO)C[C@H]2C)cc1 | -10 | 5 | -7
C[C@@H]1CN([C@@H](C)CO)C(=O)c2cccc(NC(=O)c3cnccn3)c2O[C@@H]1CN(C)Cc1ccc(C(=O)Nc2ccccc2N)cc1 | nt | 32 | 129*
O=C1c2c(O)ccc(O)c2C(=O)c2c(NCCNCCO)ccc(NCCNCCO)c21 | 3 | 96* | 120*
C[C@@H]1CN([C@H](C)CO)C(=O)Cc2cc(NC(=O)Nc3ccc4c(c3)OCO4)ccc2O[C@@H]1CN(C)Cc1ccc2c(c1)OCO2 | 72* | -2 | 6
C=C1C(=O)O[C@@H]2/C=C(/CO[C@@H]3O[C@H](CO)[C@@H](O)[C@H](O)[C@H]3O)CC/C=C3\C[C@H](OC3=O)[C@@H]12 | -7 | -22 | -7
CC(C)NC(=O)N(C)C[C@@H]1Oc2c(NC(=O)Nc3cccc4ccccc34)cccc2C(=O)N([C@H](C)CO)C[C@@H]1C | 37 | -2 | 31
C[C@H](CO)N1C[C@H](C)[C@H](CN(C)S(=O)(=O)c2ccc(F)cc2)Oc2c(NC(=O)Nc3ccccc3)cccc2C1=O | 100* | -14 | 17
C[C@H]1CN([C@@H](C)CO)C(=O)c2cc(NC(=O)C3CCCCC3)ccc2O[C@@H]1CN(C)C(=O)NC1CCCCC1 | nt | 4 | -6
CCOC(=O)Cn1c(-c2cccnc2)nc(-c2ccccc2)c1-c1ccccc1 | -5 | 3 | 115*
COC(=O)/C=C/S(=O)(=O)c1ccc(NC(C)=O)cc1 | 94* | 21 | 126*
Cc1ccc(NC(=O)C2CC(=O)n3cnnc3N2)cc1 (configuration not stated) | nt | -9 | 5
C[C@@H]1CN([C@H](C)CO)C(=O)c2cc(NC(=O)Nc3cccc4ccccc34)ccc2O[C@@H]1CN(C)C(=O)Nc1ccccc1 | -14 | -13 | 27
Cc1ccc(S(=O)(=O)N(C)C[C@@H]2Oc3ccc(NC(=O)Nc4ccc(F)cc4)cc3C(=O)N([C@@H](C)CO)C[C@H]2C)cc1 | -12 | -48 | 33
C[C@H]1CN([C@@H](C)CO)C(=O)c2cccc(NC(=O)c3nc4ccccc4s3)c2O[C@H]1CN(C)Cc1ccccc1 | -112 | -6 | 40
Oc1c(C(Nc2cccc(Cl)c2)c2cccnc2)ccc2cccnc12 (configuration not stated) | 75* | 37 | 115*
C[C@H](CO)N1C[C@H](C)[C@H](CN(C)Cc2ccc3c(c2)OCO3)Oc2c(NC(=O)Nc3ccc(F)cc3)cccc2C1=O | -24 | 17 | 55
C[C@@H]1CN([C@H](C)CO)C(=O)c2cccc(NS(=O)(=O)c3cccs3)c2O[C@H]1CN(C)C(=O)Nc1ccccc1 | -17 | -7 | -14
SMILES | Hedgehog inh | MITF inh | NOMO-1 viab
COc1cccc(Cc2nnc(-c3ccc(-c4cccs4)s3)o2)c1 | 60 | 2 | 9
C[C@@H]1CCCCO[C@@H](CN(C)Cc2ccc(C(F)(F)F)cc2)[C@@H](C)CN([C@H](C)CO)C(=O)c2cc(NC(=O)NC3CCCCC3)ccc2O1 | 4 | 32 | ?
CCCCCC(=O)O[C@]1(C(C)=O)CCC2C3CCC4=CC(=O)CC[C@]4(C)C3CC[C@@]21C (some centres not stated) | 96* | 13 | 110*
C[C@@H]1CN([C@H](C)CO)C(=O)c2cc(NC(=O)Nc3ccc(C(F)(F)F)cc3)ccc2O[C@@H]1CN(C)Cc1ccc(Oc2ccccc2)cc1 | 17 | 3 | ?
C/C=C(/C)C(=O)O[C@@H](C)[C@@](C)(O)C(=O)O[C@H](C)[C@@H](OC(=O)/C(C)=C\C)c1cc(OC)c2c(c1)OCO2 | 89* | 45 | 119*
C[C@H](CO)N1C[C@H](C)[C@@H](CN(C)Cc2ccc(C(=O)Nc3ccccc3N)cc2)Oc2ccc(NC(=O)Cc3ccccc3)cc2C1=O | nt | -18 | 4
CCn1ncc(NC(=S)NCc2ccco2)c1C(N)=O | nt | -12 | 2
C[C@@H]1CN([C@H](C)CO)C(=O)c2cccc(NC(=O)c3ccc(-c4nccs4)cc3)c2O[C@H]1CN(C)CC1CCCCC1 | -14 | 19 | 87*
Cc1csc(SCC(=O)Nc2ccc3c(c2)OCCO3)n1 | nt | -50 | -9
Cc1noc(C)c1NC(=O)Nc1cccc2c1O[C@H](CN(C)Cc1ccccc1)[C@@H](C)CN([C@H](C)CO)C2=O | -22 | 6 | 38
C[C@H](CO)N1C[C@H](C)[C@H](CN(C)S(=O)(=O)c2ccc(Cl)cc2)Oc2c(NC(=O)c3ccncc3)cccc2C1=O | 111* | -10 | 34
Cn1c(SCC(=O)n2c3c(c4ccccc42)CCCC3)nnc1-c1ccccc1 | nt | -19 | 5
COc1cc(OC)cc(-c2nnc(SCC(=O)Nc3ccc(I)cc3)o2)c1 | nt | -28 | 90*
C[C@@H]1CN([C@H](C)CO)C(=O)c2cccc(NC(=O)C3CCCCC3)c2O[C@@H]1CN(C)Cc1ccc(C(=O)O)cc1 | -25 | 1 | -21
C=CCSc1c2c(c(C#N)c3nc4ccccc4n13)CCC2 | -6 | 62 | 59
CCN(CC)CCCn1c(-c2ccc(C)cc2)cn2c3ccccc3nc12 | nt | 5 | 10
Nc1ncnc(Oc2cccc3cccnc23)c1[N+](=O)[O-] | nt | 6 | 108*
CC(=O)[C@@]1(O)CCC2C3CCC4=CC(=O)CC[C@]4(C)C3CC[C@@]21C (some centres not stated) | 32 | 12 | 34
Cc1ccc(N(C(C)C(=O)Nc2cccc(C(F)(F)F)c2)S(C)(=O)=O)cc1C (configuration not stated) | nt | 6 | 34
C[C@@H]1CN([C@H](C)CO)C(=O)c2cccc(NS(=O)(=O)c3ccccc3)c2O[C@H]1CN(C)Cc1ccc(C(=O)O)cc1 | -73 | 4 | -13
CCOc1cc(S(=O)(=O)NCc2cccnc2)ccc1Cl | nt | 17 | 28
